Only some compounds are listed: those with a hit (about 11% of all), similar ones and a draw of the others.
PNC inhibitor: blocks assembly of the perinucleolar compartment | activity change (PNC), negative = inhibition, % at 10 µM | 140,000 tested, 3.1% active | PC3M PTB-GFP, PNC prevalence imaging, 16 h; stronger effect = lower value;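 active means readout at or below -70, meaning at least 70% loss of cells showing the perinucleolar compartment, a nuclear body marking cancer cells; inconclusive means readout between -30 and a set limit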;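 further: plate controls were DMSO wells for no effect and camptothecin positive control wells for full effect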
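Compounds are pinned in duplicate onto adhered PC3M cells stably expressing GFP-tagged PTB and incubated 16 h at 37 C. Cells are then fixed, nuclei stained with Hoechst, and PNC-positive cells counted.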
ALDH1A1 block: ALDH1A1 (human) enzyme inhibition; Purified ALDH1A1, NADH fluorescence, propionaldehyde substrate; 220,000 tested, 7.3% active; AID 1030; P00352; Potency, µM (doses to about 75.3 µM), for the others: top-dose activity, negative = inhibition, usual class: inhibitors;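 further: potency means the concentration at half of the fitted maximal effect; plate controls were no enzyme wells and a reference inhibitor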
Target sequence (P00352 whole entry, looked up): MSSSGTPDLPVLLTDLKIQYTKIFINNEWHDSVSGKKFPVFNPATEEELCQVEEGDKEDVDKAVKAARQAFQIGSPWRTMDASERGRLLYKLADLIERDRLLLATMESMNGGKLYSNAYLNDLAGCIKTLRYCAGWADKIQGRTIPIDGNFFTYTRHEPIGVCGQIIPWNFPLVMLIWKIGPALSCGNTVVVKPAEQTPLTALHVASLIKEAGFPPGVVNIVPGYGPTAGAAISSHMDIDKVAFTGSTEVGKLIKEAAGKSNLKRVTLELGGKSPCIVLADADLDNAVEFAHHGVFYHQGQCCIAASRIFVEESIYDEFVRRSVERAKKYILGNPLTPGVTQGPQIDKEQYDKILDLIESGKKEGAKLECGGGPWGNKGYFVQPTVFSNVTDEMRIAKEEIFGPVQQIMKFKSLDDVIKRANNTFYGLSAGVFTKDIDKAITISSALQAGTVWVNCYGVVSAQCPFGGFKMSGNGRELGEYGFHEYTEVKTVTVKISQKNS
IMPase inh: IMPase inhibition in cells; CHO-M1 cells, IP1 accumulation, HTRF TR-FRET ratio; inhibition (IP1 accumulation), % at 46.1 µM; 120,000 tested, under 10 active; active means well fitted curve in the direction sought with a large enough effect in the signal ratio, not every such curve was filed as active; inconclusive means small, poorly fitted or top-dose-only effect, or a change in a side signal; inactive means no such curve, though single readings can be large or run the other way; the % refers to the signal ratio;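 further: cells stimulated with carbachol in lithium chloride buffer; plate controls were DMSO basal wells for no effect and reference inhibitor wells for full effect; higher means more IMPase inhibition seen as more IP1 and lower FRET ratio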
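The IP-One HTRF competitive assay in carbachol-stimulated CHO-M1 cells quantifies cellular IP1. Compounds spanned up to 46 uM final, and activity is expressed as AC50 from concentration-response fits of the ratio and donor data.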
IMPase Li inh: membrane-permeable IMPase blocker, potentiated with lithium | CHO-M1 cells, IP1 TR-FRET (IP-One), carbachol + lithium | Potency, µM (titrated, usually from 59.4 µM), for inactives: at the top dose activity, negative = IMPase inhibition, actives largely listed as inhibitors | 210,000 tested, 0.35% active | AID 1457; active means well fitted inhibition curve with a large enough effect; inconclusive means small, poorly fitted or top-dose-only effect; inactive means no such curve, though single readings can be large or run the other way;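 further: IP1 builds up when IMPase is blocked and the TR-FRET signal falls; potency means the concentration at half of the fitted maximal effect; plate controls were basal vehicle for no effect and high inhibitor control for full effect; nearly all actives have a fitted effect of over 50% in size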
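CHO cells stably expressing M1 receptor (2000/well) were cultured 16–30 h, then exposed to compounds with a small lithium addition for 30 min at 37C. IP1 was measured by TR-FRET competition; AC50 from Hill fits.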
HPGD inh: HPGD (human) dehydrogenase inhibition | P15428 | purified HPGD, NADH fluorescence kinetic, PGE2 substrate | Potency, µM, inactives show at the highest dose activity change, negative = inhibition, usual class: inhibitors | 150,000 tested, 4.3% active; further: potency means the concentration at half of the fitted maximal effect
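20 nM HPGD preincubated 15 min at room temperature with compound in 50 mM Tris-HCl pH 8, 0.01% Tween 20. Started with 1 mM NAD+ and 30 uM prostaglandin E2; NADH fluorescence (360/450 nm) read 5 times over 30-s intervals, last minus first.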
* marks the source's active call; other numbers are inactive results; ? = inconclusive; / = no result given; ! = a repeat was not active; [ ] = dose if it differs, or a comment. Unless noted, the call rests on the fitted dose curve; in most records, active means well fitted inhibition curve with a large enough effect (not every such curve was filed as active); inconclusive means small, poorly fitted or top-dose-only effect, or another doubt; inactive means no such curve, though single readings can be large or run the other way. Unless noted, on the % scale 0 is the no-effect control and ±100 the full control effect.

SMILES	PNC inhibitor	ALDH1A1 block	IMPase inh	IMPase Li inh	HPGD inh
Cn1c(=O)c(-c2cc(F)cc(F)c2)nc2cnc(Oc3ccccc3)nc21	/	?	/	-1%	?
C/C(=N\Nc1cccc2cccnc12)c1ccccn1	/	-14%	/	14%	/
COc1cccc(/C=N/n2nnc3c(cnn3-c3ccccc3)c2=O)c1	84	0.89µM*	8	-8%[38.3 µM]	?
OCC(O)C(O)C(O)C(O)C(O)CO (configuration not stated)	/	-7%	/	-3%	-8%
C[C@H]1C2=C3C(CC[C@H]4C(OCc5ccc(F)cc5C(F)(F)F)OC[C@](C)([C@@H]34)N(C(=O)OC(C)(C)C)C2)C2COC(=O)OCC21 (some centres not stated)	/	-3%	/	-11%	-15%
C=CCn1c(-c2cc3cccc(OC)c3o2)n[nH]c1=S	/	?	/	-11%	/
N#C/C(=C\c1c(N2CCCCC2)nc2ccccn2c1=O)C(=O)NCc1ccco1	-15	28µM*	/	11%	-27%
CC(=O)c1ccc(NC(=O)CCSCCC(=O)Nc2ccc(C(C)=O)cc2)cc1	-5	40µM*	-2	16%[38.3 µM]	-10%
CC1(C(=O)O)COC(c2ccc([N+](=O)[O-])cc2)OC1 (configuration not stated)	-24	-1%	-1	25%[38.3 µM]	-6%
CCCOc1cccc(C2c3c(oc4ccc(F)cc4c3=O)C(=O)N2Cc2ccc3c(c2)OCO3)c1 (configuration not stated)	/	/	2	/	/
O=C(CSc1ncccn1)N1CCN(Cc2ccccc2)CC1	?	28µM*	5	1%	-4%
Fc1cccc(-n2ncc(-c3nnnn3-c3ccccc3)c2C(F)(F)F)c1	-84*	-6%	5	12%	-2%
COc1ccc(CCNC(=O)C23CN(Cc4ccccc4)CC2C(c2ccc([N+](=O)[O-])cc2)=NO3)cc1 (configuration not stated)	41	16µM*	8	7%	-23%
Cc1ccc(-c2c(C(=O)NCc3ccc(F)cc3)oc(=O)c3ccccc23)cc1	?	7.1µM*	/	10%	-19%
Cc1cc(C(=O)CCl)c(C)n1-c1cccc([N+](=O)[O-])c1	/	0.32µM*	/	4%	/
O=C(COc1ccc2ccccc2c1)NC1CC1	59	-7%	-6	20%[38.3 µM]	32µM*
COc1ccc(/C=C/C(=O)Nc2ccccc2C(=O)O)cc1OC	-15	-3%	-3	-9%	14µM*!
Oc1c(Cl)cc(C(c2cc(Cl)c(O)c(Cl)c2)C(c2cc(Cl)c(O)c(Cl)c2)c2cc(Cl)c(O)c(Cl)c2)cc1Cl	/	11%[13.5 µM]	/	-4%	-10%
COc1cccc(Cn2c(=O)c(-c3cccs3)nc3cnc(N4CCNCC4)nc32)c1	/	?	/	6%	/
CCC(=O)N1CCc2cc(S(=O)(=O)NC(Cc3ccccc3)C(=O)NC3CCCCC3)ccc21 (configuration not stated)	69	2%	/	6%	-9%
Cc1cc(C)n(-c2nc3ccccc3nc2Nc2ccc(Cl)c(Cl)c2)n1	/	/	14	/	/
O=C(CCCCCN1C(=O)c2ccccc2C1=O)NCc1ccco1	4	-5%	9	-2%[38.3 µM]	11µM*
CN(C)C(=O)N1CCN(C(=O)N2CCOCC2)CC1	-100*	-3%	-1	9%	-6%
COc1ccc(S(=O)(=O)Nc2ccc(N3CCOCC3)cc2)cc1Br	9	?	2	5%[38.3 µM]	-3%
CCN(CC)S(=O)(=O)c1ccc(N2CCCC2)c(NC(=O)Cc2ccc(OC)cc2)c1	/	1.1µM*	/	19%	/
C=CCn1c(SCC(=O)Nc2cccnc2Cl)nnc1-c1ccccc1F	-28	0%	/	2%	-11%
NC(=O)c1ccc(-n2nnnc2Oc2ccccc2)cc1	-9	-1%	8	11%[38.3 µM]	-2%
O=C(CSCCSCC(=O)c1ccco1)c1ccco1	?	22µM*	7	10%[38.3 µM]	?
COCc1nnc(NC(=O)CSc2ccccc2)s1	28	3%	-1	6%[38.3 µM]	-4%
CC1=CC(=O)[C@@H]2C[C@H]1C2(C)C	/	-1%	2	4%	3%

From PubChem
